Source: the supplement of paper PMC10127200
Counter-ions that a name gives are not always drawn.

How the values were obtained:
Test in all cases: Euclidean distance of Cell Painting phenotypic profile (signed KS, 77 features) to DMSO centroid (dimensionless distance); 5 or 10 uM (library dependent); higher = stronger phenotypic change vs DMSO (phenoactivity)
Settings in all cases: 48 h
786-O = tested on: 786-O
Method in brief: (§1)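 Five cancer lines, together with a healthy fibroblast line, received library compounds for 48 h at a library-dependent 10 or 5 uM and 0.1% DMSO final. Harmony then derived 77 features from confocal 20X images (9 fields/well) of the stained cells, scoring each as a signed Kolmogorov-Smirnov statistic against same-plate vehicle wells. After plate-position correction, correlation weighting and replicate averaging at the top dose, phenoactivity was taken as each profile's Euclidean distance to the median vehicle profile.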

A549 = tested on: A549
Method in brief: as §1

DU145 = tested on: DU145
Method in brief: as §1

FB = tested on: FB
Method in brief: as §1

HEPG2 = tested on: HEPG2
Method in brief: as §1

OVCAR4 = tested on: OVCAR4
Method in brief: as §1

SMILES | Euclidean distance (786-O) | Euclidean distance (A549) | Euclidean distance (DU145) | Euclidean distance (FB) | Euclidean distance (HEPG2) | Euclidean distance (OVCAR4)
CCOC(=O)[C@H](CCc1ccccc1)N[C@@H](C)C(=O)N1C(=O)N(C)C[C@H]1C(=O)O [Imidapril HCl] | 0.604 | 0.657 | 0.965 | 1.1 | 1.55 | 1.05
C=CC(=O)N1CCC[C@@H](n2nc(-c3ccc(Oc4ccccc4)cc3)c3c(N)ncnc32)C1 | 1.76 | 2.16 | 2.61 | 2.35 | 1.42 | 2.38
CSCC[C@H](N)C(=O)O [L-methionine] | 1.08 | 0.829 | 1.25 | 0.928 | 0.685 | 1.71
CN(Cc1ccc(C(C)(C)C)cc1)Cc1cccc2ccccc12 [Butenafine HCl] | 0.641 | 0.57 | 0.938 | 0.74 | 0.375 | 1.15
COC(=O)Nc1nc2cc(C(=O)c3ccc(F)cc3)ccc2[nH]1 [Flubendazole] | 2.74 | 2.91 | 3.24 | 2.46 | 2.16 | 3.1
COCCNCCc1cccc(Nc2ncc3c(n2)-c2ccccc2[C@H](c2ccccc2F)C3)c1 [Derazantinib(ARQ-087)] | 6.37 | 4.25 | 5.6 | 3.69 | 4.56 | 4
O=C(O)Cc1cccc(OCCCN(Cc2cccc(C(F)(F)F)c2Cl)CC(c2ccccc2)c2ccccc2)c1 | 1.18 | 0.78 | 0.825 | 1.32 | 0.721 | 0.79
O=C(NOCC1CC1)c1ccc(F)c(F)c1Nc1ccc(I)cc1Cl | 2.48 | 3.7 | 2.78 | 2.12 | 2.22 | 2.06
Cc1cnc(-c2cnc(NCCNc3ccc(C#N)cn3)nc2-c2ccc(Cl)cc2Cl)[nH]1 | 1.86 | 2.18 | 1.61 | 1.12 | 1.15 | 1.13
CCC(NC(C)C)C(O)c1ccc(O)c2[nH]c(=O)ccc12 (configuration not stated) [Procaterol HCl] | 1.23 | 1.55 | 0.791 | 0.891 | 2.17 | 1.67
Nc1nnc(-c2cccc(Cl)c2Cl)c(N)n1 [Lamotrigine] | 0.851 | 1.05 | 0.825 | 1.12 | 0.712 | 1.42
CNC(=O)c1ccc(N2C(=S)N(c3cnc(C#N)c(C(F)(F)F)c3)C(=O)C23CCC3)cc1F | 1.4 | 1.24 | 0.954 | 0.828 | 1.01 | 1.16
CN(C)c1ccc(-c2nc3ncc(Cl)c(N4CCN(CC(=O)Nc5nccs5)CC4)c3[nH]2)cc1 | 1.74 | 1.55 | 1.32 | 1.56 | 0.715 | 1.59
O=C(COc1ccc(Cl)cc1)N1CCN(Cc2ccc3c(c2)OCO3)CC1 [Fipexide hydrochloride] | 1.78 | 1.13 | 1.39 | 1.08 | 0.573 | 1.32
CCCCOc1cc(C(=O)NCCN(CC)CC)c2ccccc2n1 [Cinchocaine] | 0.885 | 1.28 | 0.93 | 1.03 | 1.47 | 1.21
CCCCc1oc2ccc(NS(C)(=O)=O)cc2c1C(=O)c1ccc(OCCCN(CCCC)CCCC)cc1 [Dronedarone] | 4.33 | 4.18 | 3.45 | 3.39 | 4.6 | 3.76
Cc1ccc(N(CC2=NCCN2)c2cccc(O)c2)cc1 [Phentolamine Mesylate] | 1.55 | 0.595 | 0.949 | 1.19 | 1.72 | 1.1
CC(C)C[C@H](NC(=O)[C@@H](COC(C)(C)C)NC(=O)[C@H](Cc1ccc(O)cc1)NC(=O)[C@H](CO)NC(=O)[C@H](Cc1c[nH]c2ccccc12)NC(=O)[C@H](Cc1cnc[nH]1)NC(=O)[C@@H]1CCC(=O)N1)C(=O)N[C@@H](CCCNC(=N)N)C(=O)N1CCC[C@H]1C(=O)NNC(N)=O [Goserelin Acetate] | 1.49 | 0.535 | 2.39 | 0.568 | 0.784 | 1.07
CCC1(O)C(=O)OCc2c1cc1n(c2=O)Cc2c-1nc1ccccc1c2CCNC(C)C (configuration not stated) [Belotecan (CKD-602) hydrochloride] | 4.55 | 3.8 | 3.52 | 3.19 | 3.12 | 3.62
Cc1cccc(-c2[nH]c(C(C)(C)C)nc2-c2ccc3c(c2)OCO3)n1 | 1.83 | 1.76 | 0.978 | 2.17 | 1.99 | 1.62
O=C(O)CNC(=O)c1ncc(-c2cccc(Cl)c2)cc1O [Vadadustat] | 1.08 | 1.97 | 2.71 | 1.67 | 0.8 | 2.35
CC(C(=O)O)c1ccc(C(=O)c2cccs2)cc1 (configuration not stated) [Suprofen] | 1.32 | 0.825 | 0.656 | 0.981 | 2.04 | 1.01
COC[C@H](NC(=O)c1cnc(C)s1)C(=O)N[C@@H](COC)C(=O)N[C@@H](Cc1ccccc1)C(=O)[C@@]1(C)CO1 [Oprozomib (ONX 0912)] | 5.53 | 4.48 | 5.47 | 4.12 | 4.53 | 4.85
CC(C(O)c1ccc(O)cc1)N1CCC(Cc2ccccc2)CC1 (configuration not stated) [Ifenprodil Tartrate] | 0.976 | 0.88 | 0.955 | 1.22 | 0.958 | 0.965

SMILES | Euclidean distance (786-O) | Euclidean distance (A549) | Euclidean distance (DU145) | Euclidean distance (FB) | Euclidean distance (HEPG2) | Euclidean distance (OVCAR4)
COc1cc2c(cc1Cc1cccc(Cl)c1F)c(=O)c(C(=O)O)cn2[C@H](CO)C(C)C [Elvitegravir (GS-9137. JTK-303)] | 1.44 | 2.36 | 1.33 | 0.872 | 0.582 | 1.76
CCCN(CCC)CCc1cccc2c1CC(=O)N2 [Ropinirole HCl] | 1.32 | 1.01 | 0.736 | 1.3 | 0.483 | 1.2
O=c1c(O)c(-c2ccc(O)cc2)oc2cc(O)cc(O)c12 [Kaempferol] | 1.49 | 0.589 | 0.883 | 1.36 | 0.783 | 1.45
Clc1ccc(C(c2ccccc2Cl)C(Cl)Cl)cc1 (configuration not stated) [Mitotane] | 0.994 | 0.919 | 1.27 | 1.79 | 1.84 | 1.45
Cn1cc(/C=C/C(=O)c2cccc(F)c2)cc1/C=C/C(=O)NO | 1.27 | 1.61 | 0.756 | 1.27 | 0.359 | 0.539
COc1cc2c(cc1OC)[C@@H](Cc1cc(OC)c(OC)c(OC)c1)[N+](C)(CCCOC(=O)CC/C=C/CCC(=O)OCCC[N+]1(C)CCc3cc(OC)c(OC)cc3[C@H]1Cc1cc(OC)c(OC)c(OC)c1)CC2 (some centres not stated) [Mivacurium chloride] | 0.861 | 1 | 0.929 | 1.3 | 0.442 | 1.25
NC(=NCCCCCCN=C(N)N=C(N)Nc1ccc(Cl)cc1)N=C(N)Nc1ccc(Cl)cc1 [Chlorhexidine?2HCl] | 2.98 | 3.13 | 2.18 | 1.67 | 2.59 | 2.56
CN1C(=O)OC(C)(C)C1=O [Trimethadione] | 0.978 | 1.26 | 0.732 | 0.717 | 0.658 | 0.721
Nc1ccn(C[C@@H](CO)OCP(=O)(O)O)c(=O)n1 [Cidofovir] | 1.22 | 1.39 | 1.14 | 0.855 | 0.834 | 1.26
CCOC(=O)[C@@H](N)Cc1ccc(-c2cc(O[C@H](c3ccc(Cl)cc3-n3ccc(C)n3)C(F)(F)F)nc(N)n2)cc1 [Telotristat Etiprate (LX 1606 Hippurate)] | 3.69 | 1.52 | 2.43 | 2.23 | 1.13 | 1.3
Cc1ccc(/C(=C\CN2CCCC2)c2cccc(/C=C/C(=O)O)n2)cc1 [Acrivastine] | 1.08 | 0.966 | 1.03 | 0.976 | 0.729 | 1.02
CC1(C)S[C@@H]2[C@H](NC(=O)Cc3ccccc3)C(=O)N2[C@H]1C(=O)O.CCN(CC)CCOC(=O)c1ccc(N)cc1 [Penicillin G Procaine] | 0.821 | 0.676 | 0.97 | 1.38 | 0.466 | 1.24
CN1CCC(OC(c2ccccc2)c2ccccc2)CC1 [Diphenylpyraline hydrochloride] | 0.93 | 0.611 | 2.19 | 1.17 | 0.532 | 0.876
C/C(=N\NC(=S)N1CCC1)c1ccccn1 | 3.65 | 3.49 | 3.44 | 3.45 | 4.41 | 4.89
CN(C)CCCN1c2ccccc2CCc2ccc(Cl)cc21 [Clomipramine HCl] | 1.08 | 0.845 | 1.4 | 1.93 | 1.92 | 1.77
CCOc1nc2cccc(C(=O)OCc3oc(=O)oc3C)c2n1Cc1ccc(-c2ccccc2-c2noc(=O)[nH]2)cc1 [Azilsartan Medoxomil] | 0.852 | 1.33 | 0.487 | 0.689 | 0.927 | 0.929
CC(C)N(CCC(=O)c1ccc2ccccc2c1)Cc1ccccc1 | 1.68 | 1.15 | 0.815 | 1.33 | 0.594 | 0.928
CC(C)(C)NC(=O)N[C@H](C(=O)N1C[C@H]2[C@@H]([C@H]1C(=O)NC(CC1CCC1)C(=O)C(N)=O)C2(C)C)C(C)(C)C (some centres not stated) [Boceprevir] | 1.48 | 0.973 | 1.59 | 1.13 | 0.545 | 1.45
Cc1ccc(Cl)c(Nc2ccccc2C(=O)O)c1Cl [Meclofenamate Sodium] | 1.09 | 1.34 | 1.66 | 1.48 | 0.74 | 1.94
CC(C)c1c(C(=O)Nc2ccccc2)c(-c2ccccc2)c(-c2ccc(F)cc2)n1CC[C@@H](O)C[C@@H](O)CC(=O)O [Atorvastatin Calcium] | 2.68 | 1.33 | 1.15 | 3.05 | 2.23 | 1.8
COc1ccc(Cn2ccc3ccc(C(=O)NO)cc32)cc1 | 1.83 | 1.18 | 1.25 | 2.16 | 1.5 | 0.415
CC1(C)O[C@@H]2[C@@H](CO[C@@]3(COS(N)(=O)=O)OC(C)(C)O[C@@H]23)O1 [Topiramate] | 1.24 | 1.07 | 0.829 | 0.965 | 0.72 | 0.977
Cc1[nH]c(/C=C2\C(=O)Nc3ccc(S(=O)(=O)Cc4c(Cl)cccc4Cl)cc32)c(C)c1C(=O)N1CCC[C@@H]1CN1CCCC1 | 3.99 | 4.22 | 1.16 | 2 | 1.59 | 4.7
